# CYP2C9 inhib: human CYP2C9 inhibition | P11712 | CYP2C9 Supersomes, luciferin-H conversion, luminescence | inhibition, % at 5 µM | actives 20% (n = 96,000) | AID 777;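 active means blocking of liver enzyme CYP2C9 beyond about 50% at 5 µM, limit read from the data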
# CYP2C19 inhib: human CYP2C19 inhibition; actives 21% (n = 96,000); inhibition, % at 5 µM; P33261; CYP2C19 Supersomes, luciferin-H EGE luminescence, 30 min;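 active means CYP2C19 inhibition above a set limit at 5 µM in the primary screen, cut at about 50% in these data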;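 further: plate controls were negative control wells for no effect and 2.5 mM tranylcypromine positive control for full effect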
# Target sequence (P33261 whole entry, looked up): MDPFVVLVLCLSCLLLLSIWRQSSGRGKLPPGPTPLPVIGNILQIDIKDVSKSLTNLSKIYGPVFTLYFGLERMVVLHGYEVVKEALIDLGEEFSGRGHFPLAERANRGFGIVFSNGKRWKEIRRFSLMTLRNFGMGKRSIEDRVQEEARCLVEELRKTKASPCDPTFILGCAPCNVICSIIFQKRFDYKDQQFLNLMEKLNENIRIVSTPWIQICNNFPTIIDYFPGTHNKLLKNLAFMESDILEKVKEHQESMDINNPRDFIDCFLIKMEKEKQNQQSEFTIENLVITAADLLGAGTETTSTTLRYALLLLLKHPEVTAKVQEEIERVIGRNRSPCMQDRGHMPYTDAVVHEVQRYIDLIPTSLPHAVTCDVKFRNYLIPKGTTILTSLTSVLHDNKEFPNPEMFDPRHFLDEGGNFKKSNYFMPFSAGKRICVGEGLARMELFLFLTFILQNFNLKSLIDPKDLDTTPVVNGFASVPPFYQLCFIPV
# PostGolgi ctrl: yeast control strain growth, post-Golgi counter-screen; efflux-deficient yeast background strain, growth absorbance A615, 16 h; inhibition, % at 10 µM; actives 5% (n = 98,000)
# CYP2C19 act: activators of human cytochrome P450 2C19; P33261; 96,000 tested, under 10 active; AID 1025; recombinant CYP2C19, luciferin-H EGE luminescence; hits give high values; 0 = fully inhibited enzyme, 1 = untreated enzyme; activation factor at 5 µM;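 active means activation factor of at least 2 at 5 µM in the primary screen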;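 further: 0 = wells with 2.5 mM tranylcypromine and 1 = vehicle-only wells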
# CYP2C9 activ: CYP2C9 (human) activation. P11712. recombinant CYP2C9, luciferin-H conversion, luminescence; hits give high values; factor 1 = untreated enzyme, 0 = blocked. activation factor at 5 µM. actives 1.4% (n = 96,000);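 active means activation factor of 2 or more for CYP2C9 at a 5 µM dose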;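 further: 0 = sulfaphenazole-blocked wells and 1 = vehicle-only wells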
# PostGolgi yeast: growth inhibition of a yeast mutant, post-Golgi transport screen; post-Golgi transport phenotypic cell assay; inhibition, % at 10 µM; actives 0.9% (n = 98,000); AID 739;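 further: yeast cells grown in 1536-well plates; yeast grown about 18 h at 30C before absorbance read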
# The depositor's hits bear a star; nt = not tested or not shown. Compounds with a hit are over-represented: about 32% of the library has one in this group of screens. Unless noted, no stated cut-off is given here; in the data, active means inhibition above about 30%; inactive means the rest.
SMILES,CYP2C9 inhib,CYP2C19 inhib,PostGolgi ctrl,CYP2C19 act,CYP2C9 activ,PostGolgi yeast
O=C(CSc1ccccc1)NCCCN1CCOCC1,-6,2,0,1,1.1,3
Cc1ccc(N=Nc2c(N)[nH]n3c(=O)cc(-c4ccccc4)nc23)cc1,37,0,10,1,0.6,20
N#Cc1ccc(-c2ccc(OCC(O)Cn3nnc4ccccc43)cc2)cc1 (stereo not given),nt,nt,35*,nt,nt,-2
Cc1[nH]nc2cn[nH]c12,-7,-12,12,1.1,1.1,3
COc1cc(CNCc2ccccn2)ccc1OCc1ccc(Cl)cc1Cl,17,73*,49*,0.3,0.8,3
COc1ccccc1CNC(=O)CN(c1ccc(C)cc1)S(=O)(=O)c1c(C)n[nH]c1C,67*,67*,-2,0.3,0.3,2
COc1ccc(OC)c(NS(=O)(=O)c2cccs2)c1,nt,nt,7,nt,nt,3
Cc1nc2ncnn2c(N2CCN(c3cccc(C(F)(F)F)c3)CC2)c1C,44,64*,19,0.4,0.6,2
O=C(O)CC(c1ccc(Cl)cc1)n1cccc1 (stereo not given),9,-10,-4,1.1,0.9,-7
NS(=O)(=O)c1ccc(NCc2c(F)cccc2Cl)cc1,8,34,-4,0.7,0.9,1
Nc1nc(Cl)cc(N2CCC(c3cc(-c4ccc(Cl)cc4)n[nH]3)CC2)n1,-4,11,102*,0.9,1,16
CCOc1ccc(N(CC(=O)NCc2cccc(OC)c2)S(=O)(=O)c2c(C)noc2C)cc1,21,60*,27,0.4,0.8,6
CCCCn1c(SCC(=O)N2CCCc3ccccc32)nc2c1c(=O)n(C)c(=O)n2C,63*,18,18,0.8,0.4,3
CC(=O)Nc1ccc(S(=O)(=O)NCc2ccc(C(=O)NCc3ccc4c(c3)OCO4)cc2)cc1,nt,nt,-1,nt,nt,-2
N#Cc1nc(-c2ccccc2Cl)oc1NCC1CCCO1 (stereo not given),64*,64*,5,0.4,0.4,-5
CC(NC(=O)c1ccco1)C(c1cccs1)N1CCOCC1 (stereo not given),33,64*,4,0.4,0.7,-1
O=C(CNC(=O)c1ccco1)OCc1ccc(Cl)cc1,19,82*,-2,0.2,0.8,-10
O=C(COc1ccccc1)Nc1ccccc1N1CCN(c2ccc(F)cc2)CC1,8,-4,-2,1,0.9,-5
Cc1noc(C)c1COc1cccc(C(=O)NCc2ccccc2Cl)c1,53*,58*,30,0.4,0.5,1
OCCN1CCN(CC(O)COc2ccc3ccccc3c2)CC1 (stereo not given),-28,-13,3,1.1,1.3,-2
Cc1onc(-c2ccccc2)c1C(=O)n1nnc2ccccc21,56*,37,-7,0.6,0.4,30
CC1(C)CC(=O)C(C=NCCN2CCN(C(=O)C34CC5CC(CC(C5)C3)C4)CC2)=C(O)C1,4,34,nt,0.7,1,nt
COc1ccccc1N1CCN(C(=O)CSc2ncccc2-c2nc3ccccc3[nH]2)CC1,58*,74*,6,0.3,0.4,-2
CCOC(=O)c1sc(NC(=O)Nc2ccc(Cl)cc2)nc1C,15,10,3,0.9,0.9,-7
CCOC(=O)Cc1ccc(NS(=O)(=O)c2ccc(SC)cc2)cc1,71*,32,16,0.7,0.3,13
SMILES,CYP2C9 inhib,CYP2C19 inhib,PostGolgi ctrl,CYP2C19 act,CYP2C9 activ,PostGolgi yeast
Cc1cc(O)c(C=Nc2cccc(Cl)c2)c(=O)o1,12,9,-10,0.9,0.9,-1
CC1Cc2ccccc2N1C(=O)CSc1nnc2sc3ccccc3n12 (stereo not given),67*,100*,14,0,0.3,17
Cc1cc(C)n2c3c(c(C#N)c2n1)CCCC3,3,8,7,0.9,1,8
CCNc1cc2oc(=O)c(CN3CCOCC3)c(C)c2cc1C,-227,22,1,0.8,3.3*,7
O=C(Nc1ccccc1)c1ccc(N2CCN(c3ccccn3)CC2)c(S(=O)(=O)N2CCOCC2)c1,91*,92*,2,0.1,0.1,10
COc1cccc(-n2nnnc2SCC(=O)c2ccc(NC(C)=O)cc2)c1,7,15,8,0.8,0.9,22
C=C1N(CCCCCC(=O)O)C(=O)OC12CCCCC2,10,0,5,1,0.9,9
Cc1ccc2nc(-c3ccc4c(c3)OCCO4)cc(C(=O)O)c2c1,81*,28,7,0.7,0.2,-2
c1ccc2c(c1)nnn2Cc1nnc2sc(-c3ccc4c(c3)OCCO4)nn12,9,4,4,1,0.9,-3
C=CCNC(=O)c1onc(CSc2ccccc2CC)c1C(=O)O,80*,4,2,1,0.2,-3
Cc1nc2c(-c3ccccc3)c(C)nn2c(C)c1CCC(=O)N1CCOCC1,-2,10,14,0.9,1,-6
Cc1ccc(NC(=O)c2ccc(CSc3nnc(-c4ccncc4)n3C)cc2)cc1,66*,22,-1,0.8,0.3,-6
Cc1c(C(=O)Nc2ccccc2N2CCOCC2)sc2nc3n(c(=O)c12)CCC3,-3,2,nt,1,1,nt
CCOC(=O)C1=C(C)OC(N)=C(C#N)C1c1cc2ccccc2nc1N1CCCCC1 (stereo not given),nt,nt,12,nt,nt,-4
COc1ccc(CNC(=O)CCCNS(=O)(=O)c2cccc3nonc23)cc1,26,35,18,0.7,0.7,9
COc1cc(C(=O)N[C@H](C(=O)NC2CCCCCC2)C(C)C)cc(OC)c1OC,25,11,-5,0.9,0.7,-10
CS/C(=N\S(=O)(=O)c1cccs1)Nc1ccc(N2CCOCC2)cc1,5,2,7,1,0.9,-5
CC(=O)NC(CC(=O)NCC(c1ccco1)N(C)C)c1ccccc1 (stereo not given),-2,22,nt,0.8,1,nt
COc1ccc(Cl)cc1NC(=O)NC1CCCCC1,-14,21,18,0.8,1.1,2
CCCNS(=O)(=O)c1ccc(OCC(=O)NCCC2=CCCCC2)cc1,39,34,19,0.7,0.6,-4
O=C(c1cccs1)N1CCN(C/C=C/c2ccccc2)CC1,52*,60*,0,0.4,0.5,-6
N#Cc1c(NC(=O)CSc2ncn(-c3ccccc3)n2)sc2c1CCCC2,90*,81*,13,0.2,0.1,-4
O=C(NC1CCCCCCC1)C1CCN(S(=O)(=O)N2CCC3(CC2)OCCO3)CC1,52*,60*,8,0.4,0.5,12
Cc1onc(-c2ccccc2Cl)c1C(=O)NCc1ccccc1,58*,88*,11,0.1,0.4,-3
